The values below come from PubChem BioAssay (EPA / NIEHS).

Broadly, the AC50 is the midpoint of the concentration-response curve, whichever way the signal moves.

Read-out in test [1]: succinate dehydrogenase complex iron sulfur subunit B (SDHB), SDHB (gene 6390)
The experiment in a line: LTEA_HepaRG_SDHB: Life Technologies and Expression Analysis (LTEA) Assay for succinate dehydrogenase complex iron sulfur subunit B (SDHB) using HepaRG (AID 2283528). The following applies: mRNA level, 48 h; actives raise or lower the signal. The method, boiled down: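 Readout is SDHB transcript level by qRT-PCR, normalised to three housekeeping genes and fitted bidirectionally against 0.5% DMSO vehicle. Human HepaRG cells were treated for 48 h at up to 100 uM.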

Read-out in test [2]: Signal transducer and activator of transcription 3 (Homo sapiens) (UniProt P40763)
The test can be described thus: LTEA_HepaRG_STAT3: Life Technologies and Expression Analysis (LTEA) Assay for Signal transducer and activator of transcription (STAT3) using HepaRG (AID 2283529). The following applies: mRNA level, 48 h; actives raise or lower the signal. The method, boiled down:
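Differentiated HepaRG cells, serum-free induction medium, dosed 48 h in duplicate, 8 half-log concentrations from 100 uM in 0.5% DMSO. STAT3 mRNA by qRT-PCR, normalised to ACTB, GAPDH, POLR2A; bidirectional fit versus DMSO.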

Read-out in test [3]: solute carrier (SLCO1B1), SLCO1B1 (gene 10599)
The experiment in a line: LTEA_HepaRG_SLCO1B1: Life Technologies and Expression Analysis (LTEA) Assay for solute carrier (SLCO1B1) using HepaRG (AID 2283530). The following applies: mRNA level, 48 h; actives raise or lower the signal. The essentials: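 SLCO1B1 transcript read by qRT-PCR (Fluidigm arrays), normalized to three housekeeping genes, after 48 h chemical exposure of HepaRG cells; bidirectional concentration-response fitting versus 0.5% DMSO baseline. Eight-point half-log series, maximum 100 uM.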

Read-out in test [4]: sulfotransferase 2A1 (SULT2A1), SULT2A1 (gene 6822)
The test can be described thus: LTEA_HepaRG_SULT2A1: Life Technologies and Expression Analysis (LTEA) Assay for sulfotransferase 2A1 (SULT2A1) using HepaRG (AID 2283531). The following applies: mRNA level, 48 h; actives raise or lower the signal. The essentials: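 HepaRG, 48 h chemical exposure, 8-pt half-log curve from 100 uM in 0.5% DMSO, duplicates. Readout: TaqMan qRT-PCR of SULT2A1 mRNA, housekeeping-normalized. Bidirectional fit vs DMSO baseline.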

Read-out in test [5]: Transforming Growth Factor (TGFA), TGFA (gene 7039)
The test can be described thus: LTEA_HepaRG_TGFA: Life Technologies and Expression Analysis (LTEA) Assay for Transforming Growth Factor (TGFA) using HepaRG (AID 2283532). Particulars: mRNA level, 48 h; actives raise or lower the signal. The essentials:
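Differentiated HepaRG cells exposed 48 hours in serum-free induction medium, 0.5% DMSO vehicle, 8-point half-log series from 100 uM, in duplicate. TGFA mRNA by TaqMan qRT-PCR, normalised to ACTB, GAPDH, POLR2A; bidirectional fit versus DMSO.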

Read-out in test [6]: Transforming Growth Factor (TGFB1), TGFB1 (gene 7040)
The test can be described thus: LTEA_HepaRG_TGFB1: Life Technologies and Expression Analysis (LTEA) Assay for Transforming Growth Factor (TGFB1) Transporter using HepaRG (AID 2283533). Particulars: mRNA level, 48 h; actives raise or lower the signal. The method, boiled down: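 qRT-PCR readout of TGFB1 transcript in HepaRG lysates, normalized to three housekeeping genes; gain or loss of signal fitted relative to 0.5% DMSO vehicle. Exposure: 48 h, 8-point curve from 100 uM, duplicate wells.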

Read-out in the next test: TIMP1, TIMP1 (gene 7076)
The test can be described thus: LTEA_HepaRG_TIMP1: Life Technologies and Expression Analysis (LTEA) Assay for TIMP1 using HepaRG (AID 2283534). Particulars: mRNA level, 48 h; actives raise or lower the signal. The essentials: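 HepaRG, 48 h exposure, 8-pt half-log series from 100 uM in 0.5% DMSO, duplicates; TIMP1 transcript by Fluidigm qRT-PCR, housekeeping-normalized; bidirectional curve fit vs DMSO baseline.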

Read-out in test [7]: Tumor necrosis factor receptor 1 (TNFRSF1A), TNFRSF1A (gene 7132)
The test can be described thus: LTEA_HepaRG_TNFRSF1A: Life Technologies and Expression Analysis (LTEA) Assay for Tumor necrosis factor receptor 1 (TNFRSF1A) using HepaRG (AID 2283535). Particulars: mRNA level, 48 h; actives raise or lower the signal. The method, boiled down:
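HepaRG, 48 h plating then 48 h chemical exposure, serum-free induction media; 8-pt CRC from 100 uM, half-log, 0.5% DMSO vehicle, duplicates. Readout: TaqMan qRT-PCR (Fluidigm), housekeeping-gene normalized; bidirectional fit vs DMSO.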

Read-out in test [8]: Thyroid Hormone Responsive (THRSP), THRSP (gene 7069)
The experiment in a line: LTEA_HepaRG_THRSP: Life Technologies and Expression Analysis (LTEA) Assay for Thyroid Hormone Responsive (THRSP) using HepaRG (AID 2283536). The following applies: mRNA level, 48 h; actives raise or lower the signal. The method, boiled down:
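Differentiated HepaRG cells treated 48 h in serum-free induction medium with 8 half-log concentrations up to 100 uM (0.5% DMSO), duplicates. THRSP mRNA by TaqMan qRT-PCR normalised to ACTB, GAPDH, POLR2A; bidirectional fit versus DMSO.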

Read-out in test [9]: Cellular tumor antigen p53 (Homo sapiens) (UniProt P04637)
The experiment in a line: LTEA_HepaRG_TP53: Life Technologies and Expression Analysis (LTEA) Assay for Tumor Protein P53 (TP53) using HepaRG (AID 2283537). Particulars: mRNA level, 48 h; actives raise or lower the signal. The essentials: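 Read-out is TP53 transcript level by microfluidic qRT-PCR, normalised to three housekeeping genes and fitted bidirectionally against DMSO. Human HepaRG cells received compounds for 48 h, highest concentration 100 uM.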

Read-out in test [10]: UDP glucuronosyltransferase (UGT1A1), UGT1A1 (gene 54658)
The test can be described thus: LTEA_HepaRG_UGT1A1: Life Technologies and Expression Analysis (LTEA) Assay for UDP glucuronosyltransferase (UGT1A1) using HepaRG (AID 2283538). The following applies: mRNA level, 48 h; actives raise or lower the signal. The method, boiled down:
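HepaRG cells, 0.5% DMSO vehicle, 48 h exposure in serum-free induction medium to 8-point half-log series topping at 100 uM, in duplicate. UGT1A1 mRNA by Fluidigm qRT-PCR, normalized to ACTB/GAPDH/POLR2A; bidirectional fit versus DMSO.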

Read-out in test [11]: UDP glucuronosyltransferase (UGT1A6), UGT1A6 (gene 54578)
The experiment in a line: LTEA_HepaRG_UGT1A6: Life Technologies and Expression Analysis (LTEA) Assay for UDP glucuronosyltransferase (UGT1A6) using HepaRG (AID 2283539). The following applies: mRNA level, 48 h; actives raise or lower the signal. The method, boiled down: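 qRT-PCR readout of UGT1A6 mRNA (normalized to ACTB/GAPDH/POLR2A) in differentiated HepaRG cells after 48 h chemical exposure; 8 concentrations, top 100 uM, half-log steps, 0.5% DMSO. Bidirectional curve fit relative to DMSO baseline.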

Test [12] is described as follows: LTEA_HepaRG_LDH_cytotoxicity: Cytotoxicity Assessment in the Life Technologies and Expression Analysis (LTEA) Assay (AID 2283563; active means hit-call score of the fitted dose curve at least 0.9, where 1 is the maximum;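 further: LDH activity released into spent culture medium as a marker of cell death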). The method, boiled down:
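HepaRG (human liver line), 48 h exposure, 8-pt half-log series from 100 uM, 0.5% DMSO vehicle, duplicates. Read-out: LDH in spent medium. Positive-direction fit vs DMSO baseline.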

The nature of test [13]: ATG_XTT_Cytotoxicity: Cytotoxicity Assessment in the Attagene TRANS-FACTORIAL HepG2 Assay (AID 2283584; active means hit-call score of the fitted dose curve at least 0.9, where 1 is the maximum). The method, boiled down: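 XTT readout of cell number in transfected HepG2 cells, 24 h post-dosing; DMSO serves as negative control and baseline, with activity taken as loss of viability signal.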
Test [14] can be described thus: TOX21_p53_BLA_p2_viability: Viability Assessment in the Tox21 HCT-116 p53 Agonism Beta-lactamase Assay, Phase 2 (AID 2283591; active means hit-call score of the fitted dose curve at least 0.9, where 1 is the maximum;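 further: compound exposure lasted 16 h at 37 °C; actives lower the ATP signal meaning cytotoxicity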). The method, boiled down:
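HCT116 p53-bla cells, 4000/well, dosed after 5 h plating (217-fold dilution of DMSO stocks) and incubated 16 h at 37C. Viability taken as cellular ATP by CellTiter-Glo luminescence after 30 min RT; signal loss marks cytotoxicity.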

Test [15] concerns the target Cellular tumor antigen p53 (Homo sapiens) (UniProt P04637). The test can be described thus: TOX21_p53_BLA_p2_ratio: Tox21 HCT-116 p53 Agonism Beta-lactamase Assay, Ratio, Phase 2 (AID 2283592; active means hit-call score of the fitted dose curve at least 0.9, where 1 is the maximum). The method, boiled down:
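In this cell-based reporter format, HCT116 cells were dosed with chemicals delivered from DMSO by 217-fold dilution and incubated 16 h at 37C. Emission at 460 and 530 nm after 2 h CCF4-AM loading provided the ratio, fitted upward versus DMSO.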

Test [16] in a line: TOX21_p53_BLA_p3_viability: Viability Assessment in the Tox21 HCT-116 p53 Agonism Beta-lactamase Assay, Phase 3 (AID 2283593; active means hit-call score of the fitted dose curve at least 0.9, where 1 is the maximum;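 further: cells exposed to compound for 16 h before reading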). The essentials: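 HCT116 cells, 4000/well, dosed 5 h after plating by pin transfer (217-fold dilution from DMSO stock) and incubated 16 h at 37C, 5% CO2. Viability read as ATP luminescence with CellTiter-Glo after 30 min at room temperature.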
The target in test [17] is Cellular tumor antigen p53 (Homo sapiens) (UniProt P04637). The test can be described thus: TOX21_p53_BLA_p3_ratio: Tox21 HCT-116 p53 Agonism Beta-lactamase Assay, Ratio, Phase 3 (AID 2283596; active means hit-call score of the fitted dose curve at least 0.9, where 1 is the maximum). The method, boiled down: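 HCT116 p53-bla cells (4000/well) given compound in DMSO (217-fold dilution) after 5 h, incubated 16 h at 37C. CCF4-AM substrate 2 h at room temperature; 460/530 nm emission ratio, gain fitted against DMSO.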

Test [18] is described as follows: TOX21_p53_BLA_p4_viability: Viability Assessment in the Tox21 HCT-116 p53 Agonism Beta-lactamase Assay, Phase 4 (AID 2283597; active means hit-call score of the fitted dose curve at least 0.9, where 1 is the maximum;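 further: hits lower the luminescence signal meaning cytotoxicity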). The method, boiled down:
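We seeded HCT116 p53 reporter cells at 4000/well and waited 5 h. We then added compounds in DMSO at a 217-fold dilution and incubated for 16 h. Viability was read as CellTiter-Glo luminescence after 30 min at RT.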

Read-out in test [19]: X-box binding protein 1 (XBP1), XBP1 (gene 7494)
The experiment in a line: LTEA_HepaRG_XBP1: Life Technologies and Expression Analysis (LTEA) Assay for X-box binding protein 1 (XBP1) using HepaRG (AID 2283540). Particulars: mRNA level, 48 h; actives raise or lower the signal. The method, boiled down: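 HepaRG, 48 h exposure, 8-pt half-log CRC top 100 uM, 0.5% DMSO vehicle, duplicates. Readout: TaqMan qRT-PCR of XBP1 mRNA, housekeeping-normalised (ACTB/GAPDH/POLR2A); bidirectional fit vs DMSO baseline.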

Several values for one entry are separate records, joined by “and”; a condition that tells them apart may be missing. Equal values may be shown once. Inconclusive results are not listed. Activity calls are given as the source filed them. How the source made its calls, unless noted: active means hit-call score of the fitted dose curve at least 0.9, where 1 is the maximum; inactive means score below 0.9.

Cellular tumor antigen p53 (Homo sapiens), sequence (P04637 whole entry, looked up): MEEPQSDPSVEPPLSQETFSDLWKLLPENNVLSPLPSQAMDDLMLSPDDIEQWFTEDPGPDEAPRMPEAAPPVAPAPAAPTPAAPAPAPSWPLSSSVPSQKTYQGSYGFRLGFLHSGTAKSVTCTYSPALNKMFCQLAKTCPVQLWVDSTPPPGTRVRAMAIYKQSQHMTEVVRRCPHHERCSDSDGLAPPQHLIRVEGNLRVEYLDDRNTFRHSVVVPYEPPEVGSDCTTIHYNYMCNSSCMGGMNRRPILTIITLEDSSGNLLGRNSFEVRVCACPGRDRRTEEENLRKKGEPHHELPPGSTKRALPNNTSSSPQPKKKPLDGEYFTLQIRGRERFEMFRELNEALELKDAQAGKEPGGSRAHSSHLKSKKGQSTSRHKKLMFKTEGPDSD
Signal transducer and activator of transcription 3 (Homo sapiens), sequence (P40763 whole entry, looked up): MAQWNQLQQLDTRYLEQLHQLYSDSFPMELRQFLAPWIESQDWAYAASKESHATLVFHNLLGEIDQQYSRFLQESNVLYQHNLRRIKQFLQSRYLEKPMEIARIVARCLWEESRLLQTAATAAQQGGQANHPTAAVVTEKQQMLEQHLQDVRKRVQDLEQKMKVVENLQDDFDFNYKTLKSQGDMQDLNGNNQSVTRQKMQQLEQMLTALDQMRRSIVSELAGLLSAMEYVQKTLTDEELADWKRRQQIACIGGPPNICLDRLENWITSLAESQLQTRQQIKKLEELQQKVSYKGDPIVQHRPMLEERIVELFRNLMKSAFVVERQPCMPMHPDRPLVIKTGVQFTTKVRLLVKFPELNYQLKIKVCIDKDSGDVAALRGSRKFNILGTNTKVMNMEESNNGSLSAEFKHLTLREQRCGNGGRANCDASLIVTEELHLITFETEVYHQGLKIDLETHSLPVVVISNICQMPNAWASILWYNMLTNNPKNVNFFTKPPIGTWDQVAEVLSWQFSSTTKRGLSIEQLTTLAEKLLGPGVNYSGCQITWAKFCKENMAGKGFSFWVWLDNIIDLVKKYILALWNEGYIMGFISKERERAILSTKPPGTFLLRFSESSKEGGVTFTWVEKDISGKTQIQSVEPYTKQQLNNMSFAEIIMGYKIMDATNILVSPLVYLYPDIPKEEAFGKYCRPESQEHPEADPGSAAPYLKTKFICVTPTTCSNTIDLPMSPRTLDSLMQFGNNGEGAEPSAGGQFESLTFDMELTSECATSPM

Regarding `O=C(O)C(F)(F)C(F)(F)C(F)(F)C(F)(F)C(F)(F)C(F)(F)C(F)(F)C(F)(F)F`, the outcome in test [1] is “inactive”; in test [2], “inactive”; with TIMP1, TIMP1 (gene 7076) it was “inactive”; in test [7], “inactive”; in test [13], “inactive”; in [15], “inactive”. Further, the outcome in test [17] was inactive. Also, the AC50 in test [3] was 90.8 µM (active); in test [4] it was 77.4 µM (active); in [5], 67.1 µM (active); in [6] it was 73.5 µM (active); in [8], 58.6 µM (active); in test [9] it was 60.4 µM (active). The concentration at half-maximal activity (AC50) in [10] is 85.4 µM (active); in test [11], 82.9 µM (active); in test [12], 78.6 µM (active); in [14], 85.3 µM (active); in test [16] it was 56.9 µM (active); in test [18], 46.1 µM (active).
As for `Oc1c(Cl)c(Cl)c(Cl)c(Cl)c1Cl`, the AC50 is 1.19 µM (active) in test [2]; 3.96 µM (active) in test [3]; 4.65 µM (active) in [4]; 12.3 µM (active) in test [5]; 5.06 µM (active) in test [6]; 14.9 µM (active) with TIMP1, TIMP1 (gene 7076). For the same compound, the AC50 is 5.95 µM (active) in test [7]; 3.94 µM (active) in test [8]; 6.71 µM (active) in test [9]; 3.76 µM (active) in [10]; 6.77 µM (active) in test [11]; 6.22 µM (active) in test [19]. The AC50 in test [12] was 6.81 µM (active); in [15], 8.58 µM (active) and 1.98 µM (active); in [17] it was 5.71 µM (active) and 1.86 µM (active). Also, the result in [13], in [14], in [16] and in test [18] was inactive.
